According to PubChem BioAssay AID743402 (Broad Institute, 2014):
The campaign covered roughly 1,200 compounds. About 140 (12%) were called active. Only a sample is shown. Unmarked numbers belong to inactive results.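 The calls were made as follows: active = fitted curve falls past -35% activity change at a dose under twice the top valid dose, in every replicate test; inconclusive = replicate tests disagree on the call; inactive = the rest, including activity in the opposite direction.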

assay: restoration of mutant CFTR halide transport – FRT cells, YFP quenching, cherry-pick, dose response (AID 743402); conditions: FRT CFTR-F508del YFP iodide quenching, 24 h, channel opened with forskolin and a potentiator; series mostly up to 26 µM; activity change, negative = more quenching (active): at the top concentration;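 also: compounds act as correctors raising surface CFTR-F508del before acute activation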

Row | Compound | activity change, negative = more quenching (active)
1 | O=C1c2ccccc2C(=O)c2c1cccc2N(CCO)CCO | -5.56%
2 | COc1ccc(S(=O)(=O)NCc2ccccn2)cc1NC(=O)c1ccccc1F | -10.7%
3 | COc1cccc(N2CCN(C(=O)c3ccc(CS(=O)c4ccc(C)cc4)o3)CC2)c1 (stereo not drawn) | -9.58%
4 | O=C(NCCOc1ccccc1)c1cc([N+](=O)[O-])ccc1N1CCOCC1 | 9.38%
5 | COc1ccc(OC)c(-c2cnc(OC(C)(C)C)nc2OC(C)(C)C)c1 | 3.12%
6 | COc1ccc([C@H]2CC(=O)C=C(c3c(OC)cccc3OC)C2)cc1 | 0%
7 | CC(C)C[C@H]1CN([C@@H](CC(C)C)CN2CCC[C@@H]2CN2C(=S)NC[C@@H]2Cc2ccc(O)cc2)C(=S)N1CCc1ccccc1 | 15.6%
8 | CCOC(=O)c1c(C)[nH]c(C(=O)N/N=C\c2ccccc2O)c1C | -6.25%
9 | N#CC1=C(N)Oc2cc(N)ccc2C1c1cccc(F)c1 (stereo not drawn) | 6.67%
10 | COc1ccccc1C#Cc1ccc2c(c1)O[C@@H](CN(C)Cc1cccnc1)[C@H](C)CN([C@H](C)CO)S2(=O)=O | 1.85%
11 | COc1ccc([C@H]2C[C@H](O)[C@@H](n3cc(-c4ccc(F)cc4)nn3)CN2Cc2cccs2)cc1 | 0%
12 | COc1cc(C(=O)Nc2ccccc2C(=O)Nc2ccccn2)cc(OC)c1OC | 19.4%
13 | COc1cccc(S(=O)(=O)N(C)C[C@@H]2Oc3cc(C4=CCCC4)ccc3S(=O)(=O)N([C@H](C)CO)C[C@H]2C)c1 | -3.33%
14 | COc1cc(/C=C(\C#N)c2nc3ccccc3[nH]2)cc(OC)c1O | 1.72%
15 | CCCCNC(=O)CSc1nc2ccc(C)cc2[nH]1 | 16.2%
16 | O=C(NCCN1C(=O)S/C(=C\c2ccc(OC(F)F)cc2)C1=O)c1cnccn1 | 3.33%
17 | CC(=O)Nc1cccc(-c2ccnc3c2CC(C)(C(=O)Nc2ccc4c(c2)OCO4)O3)c1 (stereo not drawn) | 16.7%
18 | O=C(NN=C1CCCC1)c1[nH]c2ccc(Cl)cc2c1-c1ccccc1 | 16.7%
19 | COc1cc(OC)c2c(-c3cccc(-c4sccc4C(C)=O)c3)cc(=O)oc2c1 | -3.12%
20 | CC(C)Oc1ncnc2c1[nH]c1ccccc12 | 6.67%
21 | O=c1[nH]c(/C=C/c2ccccc2F)nc2ccccc12 | 9.58%

Row | Compound | activity change, negative = more quenching (active)
22 | Cc1cccc(N2CCN(C(=O)c3ccc4[nH]c(C)c(C)c4c3)CC2)c1C | -6.67%
23 | O=C1C=CCC(/C=C/c2ccccc2)O1 (stereo not drawn) | 16.7%
24 | COc1ccc2c3c([nH]c2c1)[C@@H](CO)N(C(=O)C1CCOCC1)CC31CCN(Cc2cccc(F)c2)CC1 | -9.58%
25 | CN(Cc1ccccc1)S(=O)(=O)c1ccc(NC(=S)NC(=O)C2CCCC2)cc1 | -3.33%
26 | COc1ccc(NC(=O)c2nc(C)c(C3(C)CC(c4cccnc4)=NO3)s2)cc1 (stereo not drawn) | -3.33%
27 | COc1ccc(C(=O)OCC(=O)N2C(C)CCCC2C)cc1S(=O)(=O)N1CCOCC1 (stereo not drawn) | 14.8%
28 | Cc1ccc(/C=N/NC(=O)c2ccc3ccccc3c2)s1 | 0%
29 | COc1ccc(C2=Nn3c(nnc3-c3ccccc3F)SC2)cc1OC1CCOC1 (stereo not drawn) | -10%
30 | O=C(N/N=C/c1c(O)ccc2ccccc12)c1ccc(CO)nc1 | -6.25%
31 | C[C@H](CO)N1C[C@H](C)[C@@H](CN(C)Cc2ccc(Cl)c(Cl)c2)Oc2ccc(NC(=O)Nc3ccc(C(F)(F)F)cc3)cc2CC1=O | 10.2% [at 23.5 µM]
32 | Cc1cc(NCc2ccccn2)n2nc(C)c(-c3ccccc3)c2n1 | 13.1%
33 | COc1ccc(OC)c(/C(C)=N\NC(=O)c2cc3cc(Cl)ccc3n2C)c1 | 0%
34 | COc1ccc(CCNc2c3ccccc3nc3ccccc23)cc1OC | -2.92%
35 | CCOC(=O)c1sc(Nc2nc(C)cc(C)n2)nc1C | -11.1%
36 | COc1ccc(C)cc1Nc1c2c(nc3ccccc13)CCC2 | 29.2%
37 | O=S(=O)(Cc1ccc(Cl)cc1Cl)c1ccc(Cl)cc1 | -22.5%
38 | Cc1onc(-c2ccccc2Cl)c1C(=O)N1CCN(c2cccc(Cl)c2)CC1 | 10%
39 | CCN(Cc1ccccc1)c1ccc(/C=N/N=C(N)N)cc1 | 13.1%
40 | Cc1nn2cc(-c3cccc(Cl)c3)cnc2c1Br | 9.58%
41 | N#C[C@H]1[C@H](c2ccc(C3=CCCCC3)cc2)[C@@H](CO)N1C(=O)NC1CCCCC1 | -3.57%
42 | CCc1ccc(OCc2n[nH]c(=S)n2C(C)CCCC(C)C)cc1 (stereo not drawn) | 6.46%

Row | Compound | activity change, negative = more quenching (active)
43 | CCOc1ccc2[nH]c(C(=O)N/N=C/c3ccc(OC)cc3)cc2c1 | -10%
44 | C/C(=N\NC(=O)c1cc(-c2cccs2)nc2ccccc12)c1ccccn1 | 16%
45 | O=C(N/N=C/c1cccs1)c1cc(C2CC2)nc2ccccc12 | 13.3%
46 | CCOC(=O)c1cc2c(=Cc3ccc(N(C)C)cc3)c3ccccc3n2[n+]1C | 1.61%
47 | O=C1c2ccccc2C(=O)c2c1cccc2N1CCCC1 | 0%
48 | Cc1ccc(S(=O)(=O)N2CCCCC2CCNC(=O)C(=O)NCc2ccccc2)cc1 (stereo not drawn) | 27%
49 | COc1ccc(NC(=O)Nc2ccc3c(c2)C(=O)N([C@H](C)CO)C[C@@H](C)[C@H](CN(C)Cc2ccc(C(F)(F)F)cc2)OCCCC[C@H](C)O3)cc1 | 6.25%
50 | COc1ccc(COc2cc(-c3cccc(OC)c3)nc3ccc(NC(=O)c4ccc(OC)cc4)cc23)cc1 | -3.33%
51 | CCCCN1C(=O)CC(C(=O)OCC)=C1C | -6.97%
52 | CC1(C(=O)NCc2cccs2)Cc2c(-c3ccc4c(c3)OCO4)ccnc2O1 (stereo not drawn) | 0%
53 | CC1=NN(c2ccccc2)C(=O)C1N=Nc1cccc(O)c1 (stereo not drawn) | 0%
54 | O=C1CC(c2ccccc2)CC2=C1C=Nc1ccccc1N2 (stereo not drawn) | 18.8%
55 | CCc1c(C)nc2ncnn2c1NCCc1ccc(OC)cc1 | 0%
56 | COc1ccc(CCNc2ncnc3c2oc2ccccc23)cc1OC | -3.57%
57 | O=C1CN(S(=O)(=O)Cc2ccccc2)C[C@@H]2[C@@H](c3ccc(C#Cc4cccc(F)c4)cc3)[C@H](CO)N12 | -3.57%
58 | Cc1ccc2nc(-c3ccc4c(c3)OCCO4)cn2c1 | -13.3%
59 | CCCCNC(=O)C(=O)Nc1ccc2c(c1)N(S(=O)(=O)c1cccs1)CCC2 | 6.25%
60 | COc1cccc(/C=N/NC(=O)C(=O)Nc2ccccc2OC(F)(F)C(F)F)c1O | 8.28%
61 | Cc1ccc(-c2nn(-c3ccccc3)cc2C(=O)N2CCN(c3ccccn3)CC2)cc1 | 16.2%
62 | COc1ccc(S(=O)(=O)N(C(=O)C(C)C)c2ccc3oc(=O)sc3c2)cc1 | 12.9%
63 | COc1nc(-c2ccccc2)cc(-c2ccc3c(c2)OCO3)c1C#N | 0%
